Reference: PubChem BioAssay AID1159580 (chemical genetic matrix, 2015)
“And” between values parts separate entries of the source, which are not always exact repeats. Equal values may be shown once. The whole screen tested about 5,500 compounds, of which about 2,000 (36%) were called active. Another 18% or so got no clear call; they are omitted. Cut-off read from the data, not from the text of the source: active = normalized growth mostly below about 0.91 (no sharp cut-off); inconclusive = no clear call, values can overlap the other calls; inactive = mostly above about 0.92. This is one part of the list.

Test: chemical genetic growth profiling, strain panel (AID 1159580);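 note: tested at 20 µM; growth read once vehicle control cultures reached saturation at 30 °C; 1 = growth at the plate median or of vehicle wells; lower values mean less growth of the strain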
Settings: growth OD

Measured: normalized growth

CC(C)(C)NCC(O)c1cc(O)cc(O)c1 (stereo not drawn)
inactive: S. cerevisiae deletion strains, locus YKL009W, strain mrt4, stronger effect = lower value 0.961 | S. cerevisiae deletion strains, locus YKL068W, stronger effect = lower value 0.975 | S. cerevisiae deletion strains, locus YKL085W, strain MDH1 (second series), stronger effect = lower value 0.967 | S. cerevisiae deletion strains, locus YKL085W, strain MDH1, stronger effect = lower value 0.967 | S. cerevisiae deletion strains, locus YKL160W, strain elf1, stronger effect = lower value 0.934 | S. cerevisiae deletion strains, locus YKL190W, strain CNB1, stronger effect = lower value 0.994 | S. cerevisiae deletion strains, locus YKR001C, strain vps1, stronger effect = lower value 0.994 | S. cerevisiae deletion strains, locus YKR026C, strain gcn3, stronger effect = lower value 0.983 | S. cerevisiae deletion strains, locus YKR091W, strain srl3, stronger effect = lower value 0.978 | S. cerevisiae deletion strains, locus YLL001W, strain dnm1, stronger effect = lower value 1 | S. cerevisiae deletion strains, locus YLL026W, stronger effect = lower value 0.984 | S. cerevisiae deletion strains, locus YLL041C, strain sdh2, stronger effect = lower value 0.993 | S. cerevisiae deletion strains, locus YLR027C, strain aat2, stronger effect = lower value 0.987 | S. cerevisiae deletion strains, locus YLR039C, strain RIC1, stronger effect = lower value 0.978 | S. cerevisiae deletion strains, locus YLR058C, strain SHM2, stronger effect = lower value 0.987 | S. cerevisiae deletion strains, locus YLR102C, strain apc9, stronger effect = lower value 0.982 | S. cerevisiae deletion strains, locus YLR113W, strain HOG1, stronger effect = lower value 0.981 | S. cerevisiae deletion strains, locus YLR221C, strain rsa3, stronger effect = lower value 1.01 | S. cerevisiae deletion strains, locus YLR258W, strain gsy2, stronger effect = lower value 0.993 | S. cerevisiae deletion strains, locus YLR262C, strain YPT6 (second series), stronger effect = lower value 1 | S. cerevisiae deletion strains, locus YLR262C, strain YPT6, stronger effect = lower value 0.979 | S. cerevisiae deletion strains, locus YLR268W, strain sec22, stronger effect = lower value 0.951 | S. cerevisiae deletion strains, locus YLR320W, strain mms22, stronger effect = lower value 0.981 | S. cerevisiae deletion strains, locus YLR330W, strain CHS5, stronger effect = lower value 0.976 | S. cerevisiae deletion strains, locus YLR342W, strain FKS1 (second series), stronger effect = lower value 0.99 | S. cerevisiae deletion strains, locus YLR342W, strain FKS1, stronger effect = lower value 0.991 | S. cerevisiae deletion strains, locus YLR357W, strain rsc2, stronger effect = lower value 0.967 | S. cerevisiae deletion strains, locus YLR370C, strain arc18, stronger effect = lower value 0.975 | S. cerevisiae deletion strains, locus YLR371W, strain rom2, stronger effect = lower value 0.964 | S. cerevisiae deletion strains, locus YLR384C, strain iki3, stronger effect = lower value 0.988 | S. cerevisiae deletion strains, locus YLR418C, strain cdc73, stronger effect = lower value 0.996 | S. cerevisiae deletion strains, locus YML016C, strain PPZ1, stronger effect = lower value 0.992 | S. cerevisiae deletion strains, locus YML032C, strain rad52, stronger effect = lower value 0.99 | S. cerevisiae deletion strains, locus YML120C, strain ndi1, stronger effect = lower value 0.967 | S. cerevisiae deletion strains, locus YML124C, strain tub3, stronger effect = lower value 0.983 | S. cerevisiae deletion strains, locus YMR058W, strain fet3, stronger effect = lower value 1 | S. cerevisiae deletion strains, locus YMR078C, strain ctf18, stronger effect = lower value 0.976 | S. cerevisiae deletion strains, locus YMR125W, strain sto1, stronger effect = lower value 0.959 | S. cerevisiae deletion strains, locus YMR129W, stronger effect = lower value 0.969 | S. cerevisiae deletion strains, locus YMR205C, strain PFK2, stronger effect = lower value 0.984 | S. cerevisiae deletion strains, locus YMR223W, strain ubp8, stronger effect = lower value 1.02 | S. cerevisiae deletion strains, locus YMR231W, strain pep5, stronger effect = lower value 0.98 | S. cerevisiae deletion strains, locus YMR263W, strain SAP30, stronger effect = lower value 0.984 | S. cerevisiae deletion strains, locus YMR307W, strain GAS1, stronger effect = lower value 1.04 and 0.986 | S. cerevisiae deletion strains, locus YNL067W, strain RPL9B, stronger effect = lower value 0.985 | S. cerevisiae deletion strains, locus YNL071W, strain lat1, stronger effect = lower value 0.995 | S. cerevisiae deletion strains, locus YNL128W, strain TEP1, stronger effect = lower value 1.01 | S. cerevisiae deletion strains, locus YNL175C, strain NOP13, stronger effect = lower value 0.995 | S. cerevisiae deletion strains, locus YNL183C, strain NPR1, stronger effect = lower value 0.943 | S. cerevisiae deletion strains, locus YNL197C, strain WHI3, stronger effect = lower value 1 | S. cerevisiae deletion strains, locus YNL209W, strain ssb2, stronger effect = lower value 0.989 | S. cerevisiae deletion strains, locus YNL224C, strain SQS1, stronger effect = lower value 1.01 | S. cerevisiae deletion strains, locus YNL233W, strain BNI4, stronger effect = lower value 0.993 | S. cerevisiae deletion strains, locus YNL248C, strain rpa49, stronger effect = lower value 0.923 | S. cerevisiae deletion strains, locus YNL271C, strain bni1, stronger effect = lower value 0.985 | S. cerevisiae deletion strains, locus YNL298W, strain CLA4, stronger effect = lower value 0.979 | S. cerevisiae deletion strains, locus YNL307C, strain MCK1, stronger effect = lower value 0.975 | S. cerevisiae deletion strains, locus YNL322C, strain KRE1 (second series), stronger effect = lower value 0.953 | S. cerevisiae deletion strains, locus YNL322C, strain KRE1, stronger effect = lower value 0.979 | S. cerevisiae deletion strains, locus YNR049C, strain mso1, stronger effect = lower value 0.983 | S. cerevisiae deletion strains, locus YNR052C, strain pop2, stronger effect = lower value 0.983 | S. cerevisiae deletion strains, locus YOL006C, strain TOP1, stronger effect = lower value 1.06 | S. cerevisiae deletion strains, locus YOL012C, strain htz1 0.966 | S. cerevisiae deletion strains, locus YOL147C, strain pex11, stronger effect = lower value 0.969 | S. cerevisiae deletion strains, locus YOR001W, strain rrp6, stronger effect = lower value 1.01 | S. cerevisiae deletion strains, locus YOR061W, strain CKA2, stronger effect = lower value 1 | S. cerevisiae deletion strains, locus YOR069W, strain VPS5, stronger effect = lower value 0.986 | S. cerevisiae deletion strains, locus YOR070C, strain gyp1, stronger effect = lower value 0.986 | S. cerevisiae deletion strains, locus YOR080W, strain dia2, stronger effect = lower value 0.996 | S. cerevisiae deletion strains, locus YOR083W, strain WHI5 (second series), stronger effect = lower value 0.987 | S. cerevisiae deletion strains, locus YOR083W, strain WHI5, stronger effect = lower value 0.908 | S. cerevisiae deletion strains, locus YOR106W, strain vam3, stronger effect = lower value 0.933 | S. cerevisiae deletion strains, locus YOR136W, strain idh2, stronger effect = lower value 0.992 | S. cerevisiae deletion strains, locus YOR144C, strain elg1, stronger effect = lower value 0.989 | S. cerevisiae deletion strains, locus YOR184W, strain ser1, stronger effect = lower value 0.991 | S. cerevisiae deletion strains, locus YOR231W, strain MKK1, stronger effect = lower value 1.01 | S. cerevisiae deletion strains, locus YOR265W, strain rbl2, stronger effect = lower value 0.992 | S. cerevisiae deletion strains, locus YOR270C, strain vph1, stronger effect = lower value 0.932 | S. cerevisiae deletion strains, locus YOR290C, strain snf2, stronger effect = lower value 0.967 | S. cerevisiae deletion strains, locus YOR316C, strain cot1, stronger effect = lower value 0.982 | S. cerevisiae deletion strains, locus YPL051W, strain arl3, stronger effect = lower value 0.968 | S. cerevisiae deletion strains, locus YPL055C, strain LGE1, stronger effect = lower value 1.01 and 0.983 | S. cerevisiae deletion strains, locus YPL078C, strain atp4, stronger effect = lower value 0.944 | S. cerevisiae deletion strains, locus YPL106C, strain sse1, stronger effect = lower value 0.97 | S. cerevisiae deletion strains, locus YPL240C, strain hsp82, stronger effect = lower value 1.01 | S. cerevisiae deletion strains, locus YPL241C, strain CIN2, stronger effect = lower value 0.987 | S. cerevisiae deletion strains, locus YPL256C, strain CLN2, stronger effect = lower value 0.959 | S. cerevisiae deletion strains, locus YPR119W, strain clb2, stronger effect = lower value 0.975 | S. cerevisiae deletion strains, locus YPR141C, strain kar3, stronger effect = lower value 0.976 | S. cerevisiae deletion strains, locus YPR163C, strain tif3, stronger effect = lower value 0.978 | S. cerevisiae deletion strains, locus YPR167C, strain met16, stronger effect = lower value 0.974 | S. cerevisiae deletion strains, strain wtn01, stronger effect = lower value 0.99 | S. cerevisiae strains, strain wild type, stronger effect = lower value 0.993
